From PubChem BioAssay (NCATS) come the findings set out here.

The subject of one assay is TAB113. Description: qHTS profiling for inhibitors of Plasmodium falciparum proliferation (AID 504749).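 Also: 0% = DMSO vehicle and full inhibition = artemisinin control.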 To be noted: P. falciparum in erythrocytes, SYBR Green DNA, 72 h; series mostly up to 28.7 µM. The procedure, abridged:
(§1)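 P. falciparum-infected erythrocytes (0.3% parasitemia, 2.5% hematocrit final) were exposed to compounds for 72 h at 37 C in 5% CO2, then lysed with SYBR Green buffer overnight at room temperature; parasite DNA fluorescence was normalized to artemisinin and DMSO controls.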

The test system of the next assay is TAB165. Described as above. To be noted: P. falciparum in erythrocytes, SYBR Green DNA, 72 h; series mostly up to 28.7 µM. The procedure, abridged:
as §1

For the next assay, the system named is W2. The description is as above. To be noted: P. falciparum in erythrocytes, SYBR Green DNA, 72 h; series mostly up to 28.7 µM. The procedure, abridged:
as §1

Another assay has as its system CRL-7250. In words: Cytotoxic Profiling of Annotated Libraries Using Quantitative High-Throughput Screening (AID 1296008). Also: potency is read from the fitted curve at half-maximal effect. As to max response: % is scaled to controls: 0 for no effect and ±100 for the full control effect. The conditions noted are these: Five cell lines viability, CellTiter-Glo ATP luminescence, 48-72 h; max response: active compounds read low. The procedure, abridged:
(§2)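 Compounds were pin-transferred onto cells and incubated 48 or 72 hr at 37 degree Celsius, 95% humidity. CellTiter-Glo was added, plates sat 10 min at room temperature, then ATP-coupled luminescence was imaged as the viability read-out.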

A further assay has as its system HEK293. The description is as above. To be noted: Five cell lines viability, CellTiter-Glo ATP luminescence, 48-72 h; max response: active compounds read low. The procedure, abridged:
as §2
Background: In ATP-based viability assays light output follows the ATP content of the culture.

Assay [1] deals with HaCat. Described as above. To be noted: Five cell lines viability, CellTiter-Glo ATP luminescence, 48-72 h; max response: active compounds read low. The method in brief:
as §2

Another assay deals with KB-3-1. The assay is described as above. The conditions noted are these: Five cell lines viability, CellTiter-Glo ATP luminescence, 48-72 h; max response: active compounds read low. The method in brief: as §2
A further assay relates to NIH3T3. Described as above. To be noted: Five cell lines viability, CellTiter-Glo ATP luminescence, 48-72 h; max response: active compounds read low. The method in brief:
as §2

The test system of assay [2] is HACAT. Description: qHTS assay to identify novel small-molecules to repurpose for Merkel cell carcinoma treatment (AID 1296009). To be noted: MCC and control cell lines, CellTiter-Glo viability, 72 h; at 44.8 µM (top of the series) unless noted. The procedure, abridged:
(§3)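 Cells exposed to NPC (8-point) and MIPE (11-point) compound dilutions for 72 hr at 37 degree celsius; viability read by CellTiter-Glo luminescence, normalized to no-cell and DMSO in-plate controls.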

A further assay concerns HEK293T. The assay is described as above. The conditions noted are these: MCC and control cell lines, CellTiter-Glo viability, 72 h; at 44.8 µM (top of the series) unless noted. The procedure, abridged: as §3

Where “and” joins values, the source holds several entries; their conditions need not be identical. Equal values may be shown once. Inconclusive results are not listed. A number with no mark means an inactive call. Calls of active or inactive are those of the source. Calls follow the shape of the dose curve; as a rule, active = well fitted inhibition curve with a large enough effect; inconclusive = small, poorly fitted or top-dose-only effect; inactive = flat fitted curve, though single readings scatter.
Also: nearly all actives have a fitted effect of over 60% in size.

As to `NC(=O)NC(=O)Cc1ccccc1`, the Potency result in the assay with TAB113, in the assay with TAB165 and in the assay on W2 was “inactive” each time. In addition, the max response was 3.98% in the assay with CRL-7250, 5.24% in the assay on KB-3-1 and 3.84% in the assay on NIH3T3. Besides, the call in the assay with HEK293, in the assay with HaCat [1], with HACAT [2] and with HEK293T was inactive.
Consider `CC(C)(C)NCC(O)COc1ccc(NC(=O)NC2CCCCC2)cc1` (centres undefined), for which the Potency entry in the assay on TAB113, with TAB165 and in the assay with W2 was “inactive” in each case. Moreover, the call in the assay with CRL-7250, in the assay on HEK293, with HaCat [1], in the assay on NIH3T3, with HACAT [2] and with HEK293T was inactive. For the same molecule, the max response in the assay with KB-3-1 was 0.958%.
`C#CCN(C)Cc1ccccc1`: the Potency entry in the assay on TAB113, in the assay on TAB165 and with W2 was “inactive” throughout. Also, the max response was 4.31% in the assay on CRL-7250, -27.7% with HEK293, -4.93% in the assay with KB-3-1 and 3.32% with NIH3T3. Further, the result with HaCat [1] and in the assay with HACAT [2] was inactive.
`c1ccc2c(CC3=NCCN3)cccc2c1`: the max response was -1.39% in the assay with CRL-7250; -1.06% in the assay with HaCat [1]; -1.96% and -17.3% and -10.3% in the assay on KB-3-1; 1.32% in the assay on NIH3T3. The molecule was classed as inactive in the assay on HEK293 and in the assay with HEK293T.
Take `C[C@H]1O[C@@H](n2cc(F)c(=O)[nH]c2=O)[C@H](O)[C@@H]1O`: the Potency entry with TAB113, in the assay on TAB165 and in the assay with W2 was “inactive” each time. In addition, the figures for the max response in the assay with CRL-7250, in the assay with KB-3-1 and in the assay with NIH3T3 were -5.52%, -0.506% and -23.8%, respectively. Besides, the molecule was called inactive in the assay on HEK293 and in the assay on HEK293T. In addition, the Potency with HaCat [1] was 10.6 µM (active).
Turning to `C[C@@H]1CCN(C(=O)[C@H](CCCN=C(N)N)NS(=O)(=O)c2cccc3c2NC[C@H](C)C3)[C@@H](C(=O)O)C1`, the max response was 0.468% in the assay with CRL-7250, 0.409% with HaCat [1] and 1.81% in the assay with KB-3-1. Moreover, the outcome in the assay with HEK293, in the assay with NIH3T3 and in the assay on HEK293T was inactive.
In the case of `CC1(C)CO[C@@H](CC(=O)O)CN1`, the Potency entry in the assay on TAB113, in the assay with TAB165 and in the assay on W2 was “inactive” in each case. For the same molecule, the call in the assay with CRL-7250, in the assay with HEK293, in the assay with HaCat [1], in the assay on HACAT [2] and with HEK293T was inactive. In addition, the max response was 9.26% with KB-3-1 and -2.92% in the assay on NIH3T3.
With `CC(COc1ccccc1)NC(C)C(O)c1ccc(O)cc1` (centres undefined), the max response in the assay with CRL-7250 is -14.7%; in the assay on HaCat [1], -5.97%; with KB-3-1, 15.9%. Further, the result in the assay on HEK293, with NIH3T3 and in the assay with HEK293T was inactive.
As to `C[C@]12CC[C@@H]3c4ccc(O)cc4CC[C@H]3[C@@H]1CCC2=O`, the outcome in the assay on CRL-7250, in the assay with HEK293 and with HEK293T was inactive. Further, the max response in the assay with HaCat [1] was 3.4%; with KB-3-1 it was 23.7%; with NIH3T3, 0.542%.
In the case of `NCC(=O)CCC(=O)O`, the Potency entry in the assay on TAB113 and in the assay on TAB165 was “inactive” each time. The max response is -2.12% with CRL-7250, -9.5% in the assay with HaCat [1] and 1.71% with KB-3-1. In addition, the result in the assay on HEK293, with NIH3T3 and with HEK293T was inactive.
For the molecule `CC1=C(C/C=C(\C)CCC[C@H](C)CCC[C@H](C)CCCC(C)C)C(=O)c2ccccc2C1=O`, the max response with CRL-7250 is 1.2%; in the assay with NIH3T3 it was 1.11%. The outcome with HEK293, in the assay on HaCat [1], in the assay with HACAT [2] and with HEK293T was inactive.
In the case of `O=Cc1ccccc1C=O`, the Potency entry with TAB113, with TAB165 and in the assay on W2 was “inactive” throughout. Besides, the figures for the max response in the assay on CRL-7250 and in the assay on HaCat [1] were -8.99% and 3.01%, respectively. Further, the molecule was classed as inactive with HEK293, in the assay with NIH3T3 and in the assay with HEK293T.
In the case of `COc1ccc2c(c1)C(=O)N(CCc1ccc(S(=O)(=O)NC(=O)NC3CCCCC3)cc1)C(=O)C2(C)C`, the Potency entry in the assay with TAB113, with TAB165 and with W2 was “inactive” throughout. Further, the max response in the assay on CRL-7250 was 2.02% and -12.3%; with HEK293 it was -11%; in the assay on HaCat [1], 4.11%; in the assay with KB-3-1 it was 7.8% and -5.8%; in the assay on NIH3T3 it was -19.1% and -11.5%.
With `O=C1N=C(O)CN1/N=C/c1ccc(-c2ccc([N+](=O)[O-])cc2)o1`, the molecule was classed as inactive in the assay with CRL-7250, in the assay with HaCat [1] and with HACAT [2]. The max response in the assay with HEK293 was -11.3%; with NIH3T3 it was -4.3%.
With `CCCCN(CCCC)CCCOC(=O)c1ccc(N)cc1`, the Potency entry in the assay on TAB113 and in the assay on TAB165 was “inactive” throughout. In addition, the call in the assay with CRL-7250, in the assay on HEK293, with NIH3T3 and in the assay with HEK293T was inactive. Besides, the max response in the assay with HaCat [1] is -1.28%.
